The record followed here is PubChem BioAssay (NCATS).

Each structure is given as a SMILES string. Values without a mark were called inactive. Inconclusive results are not listed. Active and inactive are the calls of the source. Unless noted, the call rests on the fitted dose curve; in most records, active means well fitted curve in the direction sought with a large enough effect; inconclusive means small, poorly fitted or top-dose-only effect, or another doubt; inactive means no such curve, though single readings can be large; an effect the other way counts as inactive or inconclusive. Bounds are passed on as bounds.

In experiment [1] the target is Rap guanine nucleotide exchange factor 3 (Homo sapiens) (UniProt O95398). The experiment is described as follows: Confirmatory qHTS for agonist of cAMP-regulated guanine nucleotide exchange factor 3 (EPAC1) (AID 1645881).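 Further: EPAC1 catalysed release of BODIPY-GDP from Rap1B seen as fluorescence loss; nearly all actives have a fitted effect of over 75% in size.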
Rap guanine nucleotide exchange factor 3 (Homo sapiens), sequence (O95398 whole entry, looked up): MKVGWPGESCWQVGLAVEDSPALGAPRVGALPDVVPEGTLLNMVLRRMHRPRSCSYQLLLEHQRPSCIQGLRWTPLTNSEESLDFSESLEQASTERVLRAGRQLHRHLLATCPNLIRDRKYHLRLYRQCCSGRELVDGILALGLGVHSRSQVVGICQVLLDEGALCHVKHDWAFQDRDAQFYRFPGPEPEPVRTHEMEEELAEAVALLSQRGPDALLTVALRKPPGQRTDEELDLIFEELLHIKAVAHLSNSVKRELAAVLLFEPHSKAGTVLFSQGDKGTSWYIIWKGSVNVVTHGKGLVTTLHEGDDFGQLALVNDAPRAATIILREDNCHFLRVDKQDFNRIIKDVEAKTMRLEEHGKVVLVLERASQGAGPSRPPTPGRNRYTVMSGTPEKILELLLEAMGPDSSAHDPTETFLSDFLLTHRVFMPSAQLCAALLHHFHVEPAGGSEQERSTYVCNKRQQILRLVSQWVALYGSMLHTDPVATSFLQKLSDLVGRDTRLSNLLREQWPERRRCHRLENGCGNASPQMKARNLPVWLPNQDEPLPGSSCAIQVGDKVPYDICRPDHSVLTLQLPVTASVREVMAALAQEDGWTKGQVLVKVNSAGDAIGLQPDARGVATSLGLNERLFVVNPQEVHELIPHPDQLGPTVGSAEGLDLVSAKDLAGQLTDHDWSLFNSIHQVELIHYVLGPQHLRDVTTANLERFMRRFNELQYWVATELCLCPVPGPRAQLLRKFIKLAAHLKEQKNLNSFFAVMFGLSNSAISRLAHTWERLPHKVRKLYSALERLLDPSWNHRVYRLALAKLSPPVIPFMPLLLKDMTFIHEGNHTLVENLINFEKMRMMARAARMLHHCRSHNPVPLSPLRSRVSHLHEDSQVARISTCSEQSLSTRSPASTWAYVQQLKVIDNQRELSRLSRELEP
For experiment [2], the target named is Rap guanine nucleotide exchange factor 4 (Homo sapiens) (UniProt Q8WZA2). As to the kind of experiment: Confirmatory qHTS for agonist of cAMP-regulated guanine nucleotide exchange factor 4 (EPAC2) (AID 1645884). Further: on the % scale 0 is the no-effect control and ±100 the full control effect; nearly all actives have a fitted effect of over 65% in size. Background: In qHTS, concentration-response curves come from the screen itself.
Rap guanine nucleotide exchange factor 4 (Homo sapiens), sequence (Q8WZA2 whole entry, looked up): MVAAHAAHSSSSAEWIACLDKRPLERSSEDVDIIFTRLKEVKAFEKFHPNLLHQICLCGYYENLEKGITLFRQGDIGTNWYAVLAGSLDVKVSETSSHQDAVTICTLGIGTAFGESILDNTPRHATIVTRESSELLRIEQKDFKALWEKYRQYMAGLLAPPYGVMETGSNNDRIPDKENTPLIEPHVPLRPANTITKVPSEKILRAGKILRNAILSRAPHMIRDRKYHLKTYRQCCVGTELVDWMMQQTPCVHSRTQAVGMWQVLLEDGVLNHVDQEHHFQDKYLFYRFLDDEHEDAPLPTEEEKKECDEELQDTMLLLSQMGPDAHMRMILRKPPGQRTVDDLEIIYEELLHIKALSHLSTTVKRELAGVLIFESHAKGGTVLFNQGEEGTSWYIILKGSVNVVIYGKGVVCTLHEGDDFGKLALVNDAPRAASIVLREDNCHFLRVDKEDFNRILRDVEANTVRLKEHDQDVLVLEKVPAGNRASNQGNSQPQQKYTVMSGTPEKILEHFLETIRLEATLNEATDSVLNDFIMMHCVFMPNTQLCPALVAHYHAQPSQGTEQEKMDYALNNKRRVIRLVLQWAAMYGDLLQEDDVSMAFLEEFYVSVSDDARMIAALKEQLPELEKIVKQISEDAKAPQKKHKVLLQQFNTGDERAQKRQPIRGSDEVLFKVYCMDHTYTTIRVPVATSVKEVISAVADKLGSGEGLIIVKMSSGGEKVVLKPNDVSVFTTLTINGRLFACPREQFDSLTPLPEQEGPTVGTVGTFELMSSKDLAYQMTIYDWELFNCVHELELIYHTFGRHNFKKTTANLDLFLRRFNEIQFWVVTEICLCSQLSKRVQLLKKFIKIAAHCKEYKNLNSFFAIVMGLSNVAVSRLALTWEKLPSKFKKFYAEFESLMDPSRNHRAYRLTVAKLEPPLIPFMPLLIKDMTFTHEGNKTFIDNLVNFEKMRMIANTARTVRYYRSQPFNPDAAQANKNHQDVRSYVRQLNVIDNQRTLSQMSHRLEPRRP
For experiment [3] the target is unchanged. As to the kind of experiment: Confirmatory qHTS for antagonist of cAMP-regulated guanine nucleotide exchange factor 4 (EPAC2) (AID 1645885). Further: nearly all actives have a fitted effect of over 25% in size. Further: potency means the concentration at half of the fitted maximal effect. On activity change, negative = inhibition: on the % scale 0 is the no-effect control and ±100 the full control effect.
For experiment [4], the target named is Rap guanine nucleotide exchange factor 3 (Homo sapiens) (UniProt O95398). As to the kind of experiment: Counterscreen qHTS for agonist of cAMP-regulated guanine nucleotide exchange factor 3 (EPAC1) (AID 1645889). Further: % of control where 0% means no effect; nearly all actives have a fitted effect of over 40% in size. In short, it runs like this: (§1)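 Measured: fluorescence of BODIPY-GDP bound to Rap1B, which falls as exchange proceeds. Conditions include 50 uM competing GDP, 5 and 30 min reads, and a later cAMP challenge for antagonist detection.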
Background: A counterscreen serves to expose hits that act by an unwanted route or on another target.

The target of experiment [5] is Lysosomal acid glucosylceramidase (Homo sapiens) (UniProt P04062). The experiment is described as follows: Glucocerebrosidase-p2 (AID 348; in the data active means potency below about 10 µM; further: potency means the concentration at half of the fitted maximal effect). Particulars: purified GBA, blue fluorogenic substrate, 40 min. In short, it runs like this:
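Normal human glucocerebrosidase (0.2 nM) with blue fluorogenic substrate (80 uM final) in citrate/phosphate pH 5.9 with 10mM sodium taurocholate, 0.01% tween-20; 40 min RT, NaOH/glycine stop; fluorescence Ex 365/Em 440; AC50 from a titration from 0.6 nM upwards.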

A short description of experiment [6]: AP1 Signaling Pathway (AID 357; active means well fitted curve in either direction with a large enough effect, not every such curve was filed as active;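 further: ME-180 reporter cells stimulated with EGF at its EC50 level; on the % scale 0 is the no-effect control and ±100 the full control effect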). Particulars: ME-180 (cervical carcinoma) AP-1-bla reporter, EGF-induced, beta-lactamase ratio, 5 h; at 7.69 µM (top of the series) unless noted. In outline:
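Beta-lactamase reporter under AP-1 response element, ME-180 background. Stimulus: EC50 EGF. Compound exposure 5 h, 37 °C. Detection: CCF4, 2.5 h RT, 460/530 nm. Values: AC50 from titration.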

For experiment [7], the target named is Cytochrome P450 1A2 (Homo sapiens) (UniProt P05177). The experiment is described as follows: p450-cyp1a2 (AID 410; calls by dose curve; further: potency means the concentration at half of the fitted maximal effect). In outline: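 20nM CYP1A2, 100uM Luciferin-ME (=Km), 100mM KPO4; cpd 10 min RT; +NADPH regen, 60 min RT; stop/detect 20 min; luminescence. Normalized to furafylline 57 uM = full inhibition.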
The nature of experiment [8]: Stat Signaling Pathway (AID 446; active means well fitted curve in either direction with a large enough effect, not every such curve was filed as active;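 further: ME-180 cervical cancer cells given 40 pM IL-6 alongside compound; SIE-controlled beta-lactamase reporter measured as 460/530 nm FRET emission ratio; on the % scale 0 is the no-effect control and ±100 the full control effect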). In outline:
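Compound effects on IL-6-induced STAT reporter activity were measured in ME-180 cells. After overnight culture, cells were co-treated with 40 pM IL-6 for 5 hrs before beta-lactamase substrate loading at room temperature.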

In experiment [9] the target is Glucocorticoid receptor (Homo sapiens) (UniProt P04150). As to the kind of experiment: GR-EFC Redistribution (AID 451; calls by dose curve; further: potency means the concentration at half of the fitted maximal effect). To be noted: CHO-K1 GR-EFC translocation, beta-gal luminescence, 2 h. In outline: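 CHO-K1 cells stably expressing nuclear-localized β-gal enzyme acceptor and GR fused C-terminally to the enzyme donor fragment; ligand-driven nuclear translocation restores β-gal by complementation. Compounds titrated up to 46 uM final, 2 h at 37 °C; luminescence read.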
Glucocorticoid receptor (Homo sapiens), sequence (P04150 whole entry, looked up, the tested form may be a part): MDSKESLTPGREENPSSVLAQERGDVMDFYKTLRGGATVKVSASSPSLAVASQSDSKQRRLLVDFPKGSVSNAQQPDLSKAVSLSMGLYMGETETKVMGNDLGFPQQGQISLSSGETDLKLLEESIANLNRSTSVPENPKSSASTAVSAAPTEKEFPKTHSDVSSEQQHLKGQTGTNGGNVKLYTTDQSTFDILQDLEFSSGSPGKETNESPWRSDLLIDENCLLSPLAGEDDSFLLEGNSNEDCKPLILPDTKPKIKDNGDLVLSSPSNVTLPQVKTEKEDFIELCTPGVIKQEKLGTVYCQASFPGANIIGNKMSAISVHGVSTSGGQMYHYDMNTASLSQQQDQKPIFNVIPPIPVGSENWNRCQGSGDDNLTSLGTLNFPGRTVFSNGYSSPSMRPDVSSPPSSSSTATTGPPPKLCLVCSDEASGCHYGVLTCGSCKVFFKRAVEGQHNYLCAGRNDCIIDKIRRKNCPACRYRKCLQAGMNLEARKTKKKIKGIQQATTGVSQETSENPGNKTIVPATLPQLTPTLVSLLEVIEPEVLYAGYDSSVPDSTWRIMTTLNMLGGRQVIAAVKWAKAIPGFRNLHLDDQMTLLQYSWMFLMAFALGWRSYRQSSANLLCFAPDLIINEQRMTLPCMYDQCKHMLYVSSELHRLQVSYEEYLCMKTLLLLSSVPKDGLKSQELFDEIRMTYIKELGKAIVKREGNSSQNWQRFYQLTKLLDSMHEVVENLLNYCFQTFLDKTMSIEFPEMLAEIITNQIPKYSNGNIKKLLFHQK

The target of experiment [10] is Mitogen-activated protein kinase 10 (Mus musculus) (UniProt Q61831). As to the kind of experiment: JNK3 AlphaScreen Assay (AID 530; active means well fitted curve in either direction with a large enough effect, not every such curve was filed as active;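 further: kinase came from lysate of stimulated human HepG2 cells; signal reports phosphorylation of biotinylated GST-cJun 1-79 at Ser73 with 10 µM ATP; on the % scale 0 is the no-effect control and ±100 the full control effect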). In outline: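 Biotinylated GST-cJun(1-79) served as substrate for JNK3 in HepG2 lysates stimulated with IL-1beta and TNF-alpha. ATP was 10 uM final, pH 7.6. Ser73 phosphorylation was quantified by AlphaScreen (680 nm excitation).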
For orientation: In Alpha technology, singlet oxygen from a donor bead excites a nearby acceptor bead.

In experiment [11] the target is 3',5'-cyclic-AMP phosphodiesterase 4B (Homo sapiens) (UniProt Q07343). As to the kind of experiment: qHTS Assay for Inhibitors of PDE-IV (AID 607; active means well fitted activation curve with a large enough effect in the main read-out, with a control signal flat, not every such curve was filed as active; further: % of control where 0% means no effect). In short, it runs like this: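 ACTOne HEK293 cells carry a modified cAMP-gated CNG channel and express endogenous PDE4; plated 1000 cells/well, compounds up to 22.9 uM final. Membrane-potential dye fluorescence (ex 535/em 590) was read; parental cells received 10 uM forskolin + 100 uM RO 20-1724.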
3',5'-cyclic-AMP phosphodiesterase 4B (Homo sapiens), sequence (Q07343 whole entry, looked up): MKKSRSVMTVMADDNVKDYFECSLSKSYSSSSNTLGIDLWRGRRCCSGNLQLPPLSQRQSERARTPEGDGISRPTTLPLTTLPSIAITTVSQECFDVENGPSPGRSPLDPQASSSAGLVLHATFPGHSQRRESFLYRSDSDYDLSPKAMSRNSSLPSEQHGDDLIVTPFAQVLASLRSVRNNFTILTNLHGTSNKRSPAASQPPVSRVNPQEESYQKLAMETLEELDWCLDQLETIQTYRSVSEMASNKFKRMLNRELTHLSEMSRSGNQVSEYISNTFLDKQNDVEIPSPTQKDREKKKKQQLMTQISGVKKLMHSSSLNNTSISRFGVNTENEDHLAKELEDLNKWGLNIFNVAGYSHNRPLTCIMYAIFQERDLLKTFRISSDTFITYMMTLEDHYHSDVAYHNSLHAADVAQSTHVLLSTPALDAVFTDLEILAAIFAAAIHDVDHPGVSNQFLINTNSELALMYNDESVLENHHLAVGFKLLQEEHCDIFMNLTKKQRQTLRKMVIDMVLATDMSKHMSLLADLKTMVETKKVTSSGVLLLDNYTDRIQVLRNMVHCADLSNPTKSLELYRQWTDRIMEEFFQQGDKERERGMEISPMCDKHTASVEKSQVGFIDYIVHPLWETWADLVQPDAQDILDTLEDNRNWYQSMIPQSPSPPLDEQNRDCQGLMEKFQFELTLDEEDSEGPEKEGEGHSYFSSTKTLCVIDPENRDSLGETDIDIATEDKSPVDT

In experiment [12] the target is Cytochrome P450 3A4 (Homo sapiens) (UniProt P08684). As to the kind of experiment: qHTS Assay for Activators of Cytochrome P450 3A4 (AID 885). Further: nearly all actives have a fitted effect of over 65% in size. In outline: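 CYP3A4 activity: Luciferin-PPXE O-dealkylation, 25uM substrate, 200mM KPO4, RT throughout. Read-out is luciferase luminescence; higher values reflect activation.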
Cytochrome P450 3A4 (Homo sapiens), sequence (P08684 whole entry, looked up): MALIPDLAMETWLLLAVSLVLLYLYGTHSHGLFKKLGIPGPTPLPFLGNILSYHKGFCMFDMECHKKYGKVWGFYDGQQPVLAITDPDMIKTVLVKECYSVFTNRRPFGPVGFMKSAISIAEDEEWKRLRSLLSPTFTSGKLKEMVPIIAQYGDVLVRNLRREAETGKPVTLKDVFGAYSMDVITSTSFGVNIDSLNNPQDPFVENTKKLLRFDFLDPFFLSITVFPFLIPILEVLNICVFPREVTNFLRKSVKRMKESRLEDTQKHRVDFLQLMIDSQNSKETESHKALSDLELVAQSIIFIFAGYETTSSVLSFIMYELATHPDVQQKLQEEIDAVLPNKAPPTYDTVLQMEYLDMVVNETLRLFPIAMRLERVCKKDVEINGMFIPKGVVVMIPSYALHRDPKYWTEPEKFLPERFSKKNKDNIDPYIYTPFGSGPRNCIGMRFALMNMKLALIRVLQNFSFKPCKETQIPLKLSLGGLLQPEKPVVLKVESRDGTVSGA
The target of experiment [13] is Glucocorticoid receptor (Homo sapiens) (UniProt P04150). The experiment is described as follows: GR-GFP Redistribution (AID 450;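 active means compounds whose dose series gives a full or clear partial fitted curve of increased nuclear translocation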; further: potency means the concentration at half of the fitted maximal effect). To be noted: U2OS GR-GFP nuclear translocation, laser cytometry, 2 h.
Experiment [14] concerns the target Cytochrome P450 2C19 (Homo sapiens) (UniProt P33261). As to the kind of experiment: qHTS Assay for Inhibitors and Substrates of Cytochrome P450 2C19 (AID 899). Further: potency means the concentration at half of the fitted maximal effect; nearly all actives have a fitted effect of over 60% in size. In outline:
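NADPH-dependent conversion of Luciferin-H EGE (10uM, at KM) by 5nM enzyme in 50mM KPO4, 60 min at 37C following 10 min compound preincubation. Stopped with luciferin detection buffer; luminescence read after 20 min.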

For experiment [15], the target named is Rap guanine nucleotide exchange factor 3 (Homo sapiens) (UniProt O95398). As to the kind of experiment: Counterscreen qHTS for antagonist of cAMP-regulated guanine nucleotide exchange factor 3 (EPAC1) (AID 1645888). Further: % of control where 0% means no effect. In short, it runs like this:
as §1

Cytochrome P450 2C19 (Homo sapiens), sequence (P33261 whole entry, looked up): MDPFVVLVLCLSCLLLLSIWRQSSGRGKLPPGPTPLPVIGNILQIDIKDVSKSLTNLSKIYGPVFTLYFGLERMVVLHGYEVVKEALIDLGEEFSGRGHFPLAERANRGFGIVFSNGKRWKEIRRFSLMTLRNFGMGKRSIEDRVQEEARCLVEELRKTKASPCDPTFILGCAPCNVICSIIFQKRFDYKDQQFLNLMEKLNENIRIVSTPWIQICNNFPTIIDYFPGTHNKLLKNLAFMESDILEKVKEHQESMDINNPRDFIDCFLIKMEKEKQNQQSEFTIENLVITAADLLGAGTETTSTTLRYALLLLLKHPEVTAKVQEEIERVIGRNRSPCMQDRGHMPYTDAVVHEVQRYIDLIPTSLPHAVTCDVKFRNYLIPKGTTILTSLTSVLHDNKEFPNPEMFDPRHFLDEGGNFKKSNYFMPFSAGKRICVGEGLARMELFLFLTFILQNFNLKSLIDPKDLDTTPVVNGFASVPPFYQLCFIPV
Lysosomal acid glucosylceramidase (Homo sapiens), sequence (P04062 whole entry, looked up): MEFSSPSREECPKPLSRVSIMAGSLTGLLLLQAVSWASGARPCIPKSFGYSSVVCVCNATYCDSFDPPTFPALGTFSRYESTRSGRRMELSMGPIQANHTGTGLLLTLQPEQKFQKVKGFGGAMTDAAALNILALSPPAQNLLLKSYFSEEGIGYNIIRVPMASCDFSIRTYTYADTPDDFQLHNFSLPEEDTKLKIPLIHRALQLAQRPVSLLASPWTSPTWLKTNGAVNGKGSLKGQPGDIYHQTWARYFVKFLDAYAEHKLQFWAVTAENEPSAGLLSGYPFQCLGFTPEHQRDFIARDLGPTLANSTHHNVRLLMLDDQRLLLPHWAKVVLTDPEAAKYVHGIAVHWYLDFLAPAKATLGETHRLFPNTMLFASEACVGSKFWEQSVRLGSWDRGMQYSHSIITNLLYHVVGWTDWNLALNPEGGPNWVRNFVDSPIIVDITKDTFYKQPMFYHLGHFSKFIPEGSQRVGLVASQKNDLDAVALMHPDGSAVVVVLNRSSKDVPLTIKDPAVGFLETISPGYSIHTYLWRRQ

Take `CC1=CCC[C@@H]2[C@@](C)(CC/C(C)=C/C(=O)O)[C@H](C)CC[C@@]12C`: the Potency result in [1] and in experiment [3] was “inactive” in each case. Further, the activation in experiment [2] is 7.29% [at 17.1 µM, percent relative to cAMP agonist control]; in experiment [4] it was 10.7% [at 30.8 µM].
Regarding `O=C(c1cc(C(F)(F)F)cc(C(F)(F)F)c1)N1CCC2(CCCN(c3ncccn3)C2)CC1`, the Potency in experiment [5] was greater than 11.4 µM; in experiment [7], 31.6 µM (active); in [9] it was greater than 46 µM; in experiment [3], 44.1 µM (active). The activity change, negative = inhibition in [6] was -18.2%. Moreover, the outcome in experiment [8] and in experiment [12] was inactive. Moreover, the Potency result in [10], in experiment [11], in experiment [1] and in [2] was “inactive” each time.
As to `Nc1nc(N)c(-c2cccc(C(F)(F)F)c2)c(Cc2cccc(C(F)(F)F)c2)n1`, the activity change, negative = inhibition in experiment [6] was 11.9%. For the same compound, the call in experiment [8] was inactive. Also, the Potency in experiment [13] was greater than 46 µM; in experiment [9], greater than 9.22 µM; in [14] it was 2.51 µM (active). Also, the Potency entry in [11], in [1], in experiment [2], in experiment [3] and in experiment [4] was “inactive” throughout. Further, the activity change, positive = activation in experiment [12] was -31.2% [at 11.4 µM].
As to `O=C(CSc1nnc(-c2cccs2)n1Cc1ccco1)Nc1ccc2c(c1)OCO2`, the Potency entry in experiment [1], in experiment [2], in experiment [3] and in [4] was “inactive” in each case.
Regarding `CCCCOC(=O)C1=C(C)Nc2nnnn2C1c1ccccc1Cl` (centres undefined), the Potency result in [1], in experiment [2], in experiment [3] and in experiment [4] was “inactive” each time.
As to `CCC[C@H]1CC(=O)C=C(c2ccsc2)ON1C(=O)OC(C)(C)C`, the Potency entry in [1], in experiment [2], in [3] and in [4] was “inactive” each time.
As to `CCCC[C@H]1COCCS(=O)(=O)N1Cc1ccc(Br)cc1`, the Potency result in [1], in experiment [2], in experiment [3] and in experiment [4] was “inactive” in each case.
On to `CC(C)Cn1nc(NS(=O)(=O)c2cccc3nonc23)c2cc3ccccc3nc21`, for which the Potency entry in experiment [1], in experiment [2], in experiment [3] and in experiment [4] was “inactive” throughout.
In the case of `CCN(Cc1ccccc1)S(=O)(=O)c1cc2c3c(c1)CCN3C(=O)CC2`, the Potency result in experiment [1] and in [3] was “inactive” throughout. For the same compound, the activation in experiment [2] was 0.922% [at 17.1 µM, percent relative to cAMP agonist control]; in experiment [4] it was -5.83% [at 30.8 µM].
Take `O=Nc1c(O)n(Cc2cccc(C(F)(F)F)c2)c2ccccc12`: the Potency result in experiment [1], in experiment [2] and in experiment [4] was “inactive” in each case. Further, in experiment [3], the Potency was 47.8 µM (active).
`Cc1ccc(NS(=O)(=O)c2cccc(C(=O)OCC(=O)NCc3ccco3)c2)cc1`: the Potency entry in experiment [1], in [2], in experiment [3] and in experiment [4] was “inactive” throughout.
Turning to `CCC(NC(=O)c1ccccc1NC(=O)c1ccco1)C(=O)NNC(=O)c1ccc(OC)cc1` (centres undefined), the Potency entry in experiment [1] and in experiment [3] was “inactive” each time. The activation in [2] is 0.808% [at 17.1 µM, percent relative to cAMP agonist control]; in [4], 9.27% [at 30.8 µM].
Consider `O=C(Cc1c(Sc2ccccc2)c2ccccc2n1Cc1ccccc1)NCCO`, for which the Potency entry in experiment [1], in experiment [2] and in experiment [15] was “inactive” throughout.
With `CCCCCC(=O)N1c2ccccc2C(C)(c2ccccc2)CC1(C)C` (centres undefined), the Potency result in [1], in experiment [2], in experiment [3] and in [4] was “inactive” each time.
In the case of `Cc1cc2c(cc1C)C(c1ccccc1OC(C)C)CC(=O)N2` (centres undefined), the Potency result in [1], in experiment [2] and in experiment [4] was “inactive” each time. The Potency in experiment [3] is 33.8 µM (active).
`CCCCN1CC(c2nc3ccccc3n2CCCCOc2cc(C)cc(C)c2)CC1=O` (centres undefined): the Potency result in experiment [1], in experiment [2], in experiment [3] and in [4] was “inactive” each time.
As for `O=C(O)c1cc(NN=Nc2cccc([N+](=O)[O-])c2)cc([N+](=O)[O-])c1`, the Potency entry in experiment [1] and in experiment [3] was “inactive” in each case. Also, the activation in [2] was 1.11% [at 17.1 µM, percent relative to cAMP agonist control]; in experiment [4], 8.61% [at 30.8 µM].
On to `O=C(Nc1ccccc1N1CCCCC1)c1cnccn1`, for which the Potency entry in [1] and in experiment [3] was “inactive” in each case. Besides, the activation in experiment [2] is 0% [at 17.1 µM, percent relative to cAMP agonist control]; in [4], 21.6% [at 30.8 µM].
As for `Cc1ccc(NS(=O)(=O)c2ccc(C(=O)N3CC(C)CC(C)C3)cc2)cc1` (centres undefined), the Potency result in experiment [1], in [2], in [3] and in experiment [4] was “inactive” throughout.
Turning to `CCC(C)(C)c1ccc(OCC(=O)N(C)C)c(C(C)(C)CC)c1`, the Potency result in [1], in experiment [2] and in experiment [4] was “inactive” throughout. The Potency in [3] was 67.5 µM (active).
For `Cc1occc1C(=O)N/N=C/C1=C(N2CCOCC2)C(=C/c2ccc(Cl)cc2Cl)/CC1`, the Potency result in experiment [1], in experiment [2], in experiment [3] and in experiment [4] was “inactive” in each case.
For the compound `C/C(=N\NS(=O)(=O)c1ccc(C(C)(C)C)cc1)c1ccccc1`, the Potency entry in experiment [1] and in experiment [3] was “inactive” each time. The activation is 13.7% [at 17.1 µM, percent relative to cAMP agonist control] in experiment [2] and 25% [at 30.8 µM] in experiment [4].
In the case of `Cc1cccc(N2CC(C(=O)Nc3nnc(SCC(=O)NCC4CCCO4)s3)CC2=O)c1` (centres undefined), the Potency result in [1], in experiment [2], in [3] and in experiment [4] was “inactive” in each case.
Consider `CCCCC[C@H](C)N1C[C@@H](COCc2ccccc2)Oc2cc(N3CC[C@@H](O)C3)ccc2S1(=O)=O`, for which the Potency entry in experiment [1] and in [3] was “inactive” in each case. Moreover, the activation in experiment [2] was 6.13% [at 17.1 µM, percent relative to cAMP agonist control]; in [4] it was 5.17% [at 30.8 µM].
